The source of these data is PubChem BioAssay AID1053 (University of Pittsburgh Molecular Library Screening Center, 2008).

“And” between values parts separate entries of the source, which are not always exact repeats. Equal values may be shown once. A number with no mark means an inactive call. The source made the active and inactive calls. How the calls were made is not given here.

For orientation: inhibition means the change of the read-out against control, counted positive when it falls.

The target in the experiment is Serine/threonine-protein kinase PLK1 (Homo sapiens) (UniProt P53350). In words: Plk1 polo box domain binding inhibitors, SAR follow-up, biochemical, fluorescence polarization, purchased analogs (AID 1053). The settings on record: Plk1 PBD fluorescence polarization peptide binding; at 20 µM; active compounds read high. Background: Fluorescence polarisation rises when a labelled molecule tumbles more slowly, as on binding a larger partner.
Sequence of Serine/threonine-protein kinase PLK1 (Homo sapiens) (P53350 whole entry, looked up, the tested form may be a part): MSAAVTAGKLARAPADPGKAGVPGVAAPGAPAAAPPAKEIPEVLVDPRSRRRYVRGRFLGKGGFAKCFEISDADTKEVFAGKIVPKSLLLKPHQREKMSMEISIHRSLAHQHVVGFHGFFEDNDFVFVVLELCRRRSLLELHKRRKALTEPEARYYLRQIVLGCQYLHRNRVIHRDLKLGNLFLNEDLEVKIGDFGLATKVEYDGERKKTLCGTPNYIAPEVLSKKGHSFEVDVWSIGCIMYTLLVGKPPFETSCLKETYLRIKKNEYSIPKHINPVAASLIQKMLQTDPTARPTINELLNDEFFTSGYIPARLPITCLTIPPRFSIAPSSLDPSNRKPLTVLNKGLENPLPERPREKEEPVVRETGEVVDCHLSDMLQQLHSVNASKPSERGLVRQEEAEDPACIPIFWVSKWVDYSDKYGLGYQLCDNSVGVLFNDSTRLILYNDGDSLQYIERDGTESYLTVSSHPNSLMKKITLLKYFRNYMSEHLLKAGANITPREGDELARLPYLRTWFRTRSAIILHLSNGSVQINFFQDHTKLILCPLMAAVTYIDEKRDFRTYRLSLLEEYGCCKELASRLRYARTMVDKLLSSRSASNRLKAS
As for `Cc1cc(-n2c(C)cc(C=C3C(=O)NC(=O)NC3=O)c2C)ccc1I`, the inhibition is -48.2%.

For `CCOC(=O)c1ccc(NC(=O)C2COc3ccccc3O2)cc1` (configuration not stated), the inhibition is -40.6%.

Regarding `CC(=O)c1ccc(N(CN2C(=O)c3ccc([N+](=O)[O-])cc3C2=O)C(C)=O)cc1`, the inhibition was -32.8%.

For the compound `COc1cc(C=C2C(=O)NC(=O)NC2=O)ccc1OCc1c(C)no[n+]1[O-]`, the inhibition is -67.5%.

For `COc1ccc(N(/C=C2\Sc3ccccc3C2=O)C(C)=O)cc1`, the inhibition is -312%.

On to `Cn1c(=O)[nH]c2nnc(-c3ccc(C(F)(F)F)cc3)nc2c1=O`, for which the inhibition is -39.5% and -40.5%.

With `CCn1nc(-c2ccccc2C)nc2c(=O)n(C)c(=O)nc1-2`, the inhibition is 2.2% and 21.7%.

Regarding `CC(=O)N(/N=C1\Sc2ccccc2C1=O)c1ccccc1I`, the inhibition is -47.1%.

For `CCCCCC(=O)N(CN1C(=O)c2ccccc2C1=O)c1cccc(C(=O)O)c1`, the inhibition is -10.1%.

On to `CCOC(=O)c1ccc(NC(=O)C2CCC(C(C)(C)C)CC2)cc1` (configuration not stated), for which the inhibition is 8.43%.

Take `CCOC(=O)c1ccc(NC(=O)C2Oc3ccccc3OC2C)cc1` (configuration not stated): the inhibition is -28.8%.

With `CC(=O)N(CN1C(=O)c2ccccc2C1=O)c1cccc(C)c1`, the inhibition is -35.8%.

`CCOC(=O)c1ccc(NC(=O)c2cc3ccccc3c(=O)o2)cc1`: the inhibition is -35.6%.

Consider `CCN(CC)CCOC(=O)c1ccc(NC(=O)c2cc(OC)c(OC)cc2OC)cc1`, for which the inhibition was -46.3%.

For the compound `COc1ccc(N(CN2C(=O)c3cc(Cl)c(Cl)cc3C2=O)C(C)=O)cc1`, the inhibition is -52.7%.

Consider `CCOC(=O)c1ccc(NC(=O)C2CC(=O)N=C(N)S2)cc1` (configuration not stated), for which the inhibition is -67.2%.

In the case of `CCOC(=O)c1ccc(NC(=O)C2CC(=O)NC(=NC)S2)cc1` (configuration not stated), the inhibition was -37.5%.

For `CCn1nc(-c2cccc(Cl)c2)nc2c(=O)n(C)c(=O)nc1-2`, the inhibition was -5.43% and -17.8%.

On to `CC(=O)N(/N=C1\Sc2ccccc2C1=O)c1ccccc1C`, for which the inhibition is 17.5%.

With `O=C(COC(=O)c1ccc(NC(=O)c2ccc(Cl)cc2)cc1)c1ccccc1`, the inhibition is 41.3%.

Regarding `Cn1c(=O)c2nc(-c3ccccc3)c(=O)n(C)c2n(C)c1=O`, the inhibition was -37.8%.

Turning to `CCCCOC(=O)c1ccc(NC(=O)c2cc(OCC)c(OCC)c(OCC)c2)cc1`, the inhibition was -30.5%.

Regarding `Cc1ccc(N(CN2C(=O)c3ccc([N+](=O)[O-])cc3C2=O)C(=O)C(c2ccccc2)c2ccccc2)cc1`, the inhibition was -39.6%.

`CC(=O)N(CN1C(=O)c2ccccc2C1=O)c1cc(Br)ccc1C`: the inhibition was -56.1%.

On to `COc1ccc(-c2nc3c(=O)n(C)c(=O)nc-3n(C)n2)cc1OC`, for which the inhibition was 1.9%.

As to `CCOC(=O)c1ccc(NC(=O)C2C3C=CC(C3)C2C(=O)O)cc1` (configuration not stated), the inhibition is -31.4%.

As for `CCOc1cc(-c2nnc3[nH]c(=O)n(C)c(=O)c3n2)ccc1OC(C)C`, the inhibition is 15.8%.

In the case of `CCOC(=O)c1ccc(N=Cc2c(O)n(-c3ccc(OCC)cc3)c(=O)[nH]c2=O)cc1`, the inhibition is -112%.

`CCCOC(=O)c1ccc(NC(=O)c2c(F)c(F)c(F)c(F)c2F)cc1`: the inhibition is -41.6%.

With `O=C(COC(=O)c1ccc(NC(=O)c2ccc([N+](=O)[O-])cc2)cc1)c1ccccc1`, the inhibition was 61.8% (active).

For the compound `CCOC(=O)c1ccc(NC(=O)C2C3C=CC(C3)C2(C)C(=O)O)cc1` (configuration not stated), the inhibition is -56.5%.

Regarding `COc1ccccc1N(/C=C1\Sc2ccccc2C1=O)C(C)=O`, the inhibition is -288% and -274%.

As for `CCN(CC)CCOC(=O)c1ccc(N=Cc2c(O)n(-c3c(C)cc(C)cc3C)c(=O)[nH]c2=O)cc1`, the inhibition was -134%.

Turning to `CC(=O)N(CN1C(=O)c2ccccc2C1=O)c1ccc(Br)cc1`, the inhibition is -29.4%.

For `CCCOC(=O)c1ccc(NC(=O)c2cc(-c3cccs3)nc3c(C)c(Cl)ccc23)cc1`, the inhibition is 36.6%.

For the compound `COc1ccc(C(=O)COC(=O)c2ccc(NC(=O)c3ccccc3)cc2)cc1`, the inhibition was 40.3%.

Regarding `Cn1c(=O)[nH]c2nnc(-c3ccc4c(c3)OCO4)nc2c1=O`, the inhibition was -38.9% and 28%.
